The supplement of paper PMC10849652
Targets with a hit are over-represented here; the source holds about 7,900 in all. About 0.6% of all pairs of compound and target were hits. A number with no mark means an inactive call.

Legend:
Test in all cases: log2 fold change, soluble protein after heating vs DMSO (PISA); higher = thermal stabilisation; K562 cells, 10 uM, 30 min; active = over 0.2 and 3.5 SD of the protein, either way, in both replicates (recomputed)
[1] = compound: COC1=CC=C(C=C1)CN2C=CC3=C2C=C(C=C3)C(=O)NO
Procedure, shortened: (§1)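 K562 cells at 2×10^6 cells/mL were treated with 10 μM compound for 30 min. Aliquots were heated for 3 min across 48°C-58°C, pooled, and extracted in PBS with 0.5% NP-40 at 4°C; soluble protein was the supernatant after 21,000xg for 90 min. Soluble protein was quantified by TMTpro 16plex LC-MS/MS with channel sums equalised, and reported as log2 fold change in thermal stability against DMSO controls, with values from duplicates.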

filanesib = compound: CON(C)C(=O)N1N=C(c2cc(F)ccc2F)S[C@@]1(CCCN)c1ccccc1 [filanesib]
Procedure, shortened: as §1

zotarolimus = compound: CO[C@H]1C[C@@H]2CC[C@@H](C)[C@@](O)(O2)C(=O)C(=O)N2CCCC[C@H]2C(=O)O[C@H]([C@H](C)C[C@@H]2CC[C@H](n3cnnn3)[C@H](OC)C2)CC(=O)[C@H](C)/C=C(\C)[C@@H](O)[C@@H](OC)C(=O)[C@H](C)C[C@H](C)/C=C/C=C/C=C/1C [zotarolimus]
Procedure, shortened: as §1

idasanutlin = compound: COc1cc(C(=O)O)ccc1NC(=O)[C@@H]1N[C@@H](CC(C)(C)C)[C@](C#N)(c2ccc(Cl)cc2F)[C@H]1c1cccc(Cl)c1F [idasanutlin]
Procedure, shortened: as §1

alisertib = compound: COc1cc(Nc2ncc3c(n2)-c2ccc(Cl)cc2C(c2c(F)cccc2OC)=NC3)ccc1C(=O)O [alisertib]
Procedure, shortened: as §1

[2] = compound: COc1cc2nc(-c3cc(F)ccc3O)nc(N[C@@H]3CNC[C@H]3C(C)(C)O)c2cc1OC
Procedure, shortened: as §1

gefitinib = compound: COc1cc2ncnc(Nc3ccc(F)c(Cl)c3)c2cc1OCCCN1CCOCC1 [gefitinib]
Procedure, shortened: as §1

[3] = compound: COc1cccc2cc(-c3nc([C@H]4CC[C@H](C(=O)O)CC4)n4ncnc(N)c34)[nH]c12
Procedure, shortened: as §1

lapatinib = compound: CS(=O)(=O)CCNCc1ccc(-c2ccc3ncnc(Nc4ccc(OCc5cccc(F)c5)c(Cl)c4)c3c2)o1 [lapatinib]
Procedure, shortened: as §1

pictilisib = compound: CS(=O)(=O)N1CCN(Cc2cc3nc(-c4cccc5[nH]ncc45)nc(N4CCOCC4)c3s2)CC1 [pictilisib]
Procedure, shortened: as §1

Sequence of UniProt Q13733 (Q13733 whole entry, looked up): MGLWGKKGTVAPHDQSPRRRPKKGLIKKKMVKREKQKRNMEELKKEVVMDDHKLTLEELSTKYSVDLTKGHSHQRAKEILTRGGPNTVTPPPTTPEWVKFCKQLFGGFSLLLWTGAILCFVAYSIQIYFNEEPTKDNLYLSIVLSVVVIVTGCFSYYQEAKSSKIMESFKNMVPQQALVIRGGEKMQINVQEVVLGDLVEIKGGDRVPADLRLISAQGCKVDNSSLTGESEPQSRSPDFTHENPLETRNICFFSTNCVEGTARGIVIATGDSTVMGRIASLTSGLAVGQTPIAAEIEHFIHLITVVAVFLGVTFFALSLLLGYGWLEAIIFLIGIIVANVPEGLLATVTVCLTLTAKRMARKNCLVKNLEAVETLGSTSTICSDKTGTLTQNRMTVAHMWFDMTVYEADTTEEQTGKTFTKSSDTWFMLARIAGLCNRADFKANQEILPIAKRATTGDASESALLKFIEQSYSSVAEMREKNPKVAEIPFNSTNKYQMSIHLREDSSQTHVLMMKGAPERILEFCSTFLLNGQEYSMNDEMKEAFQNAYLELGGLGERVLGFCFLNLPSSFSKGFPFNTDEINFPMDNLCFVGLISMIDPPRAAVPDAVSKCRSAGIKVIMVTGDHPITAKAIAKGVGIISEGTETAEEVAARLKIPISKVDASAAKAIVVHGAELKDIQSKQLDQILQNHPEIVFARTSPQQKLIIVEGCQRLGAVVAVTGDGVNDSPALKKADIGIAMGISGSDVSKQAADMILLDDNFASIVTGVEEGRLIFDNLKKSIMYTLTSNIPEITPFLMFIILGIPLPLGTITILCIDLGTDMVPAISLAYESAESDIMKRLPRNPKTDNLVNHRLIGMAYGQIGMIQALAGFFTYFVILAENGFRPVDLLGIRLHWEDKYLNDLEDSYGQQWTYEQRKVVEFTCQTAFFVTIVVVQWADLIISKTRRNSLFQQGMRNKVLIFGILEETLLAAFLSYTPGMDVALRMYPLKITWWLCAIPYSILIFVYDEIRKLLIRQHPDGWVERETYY
Sequence of UniProt Q9H0E9 (Q9H0E9 whole entry, looked up): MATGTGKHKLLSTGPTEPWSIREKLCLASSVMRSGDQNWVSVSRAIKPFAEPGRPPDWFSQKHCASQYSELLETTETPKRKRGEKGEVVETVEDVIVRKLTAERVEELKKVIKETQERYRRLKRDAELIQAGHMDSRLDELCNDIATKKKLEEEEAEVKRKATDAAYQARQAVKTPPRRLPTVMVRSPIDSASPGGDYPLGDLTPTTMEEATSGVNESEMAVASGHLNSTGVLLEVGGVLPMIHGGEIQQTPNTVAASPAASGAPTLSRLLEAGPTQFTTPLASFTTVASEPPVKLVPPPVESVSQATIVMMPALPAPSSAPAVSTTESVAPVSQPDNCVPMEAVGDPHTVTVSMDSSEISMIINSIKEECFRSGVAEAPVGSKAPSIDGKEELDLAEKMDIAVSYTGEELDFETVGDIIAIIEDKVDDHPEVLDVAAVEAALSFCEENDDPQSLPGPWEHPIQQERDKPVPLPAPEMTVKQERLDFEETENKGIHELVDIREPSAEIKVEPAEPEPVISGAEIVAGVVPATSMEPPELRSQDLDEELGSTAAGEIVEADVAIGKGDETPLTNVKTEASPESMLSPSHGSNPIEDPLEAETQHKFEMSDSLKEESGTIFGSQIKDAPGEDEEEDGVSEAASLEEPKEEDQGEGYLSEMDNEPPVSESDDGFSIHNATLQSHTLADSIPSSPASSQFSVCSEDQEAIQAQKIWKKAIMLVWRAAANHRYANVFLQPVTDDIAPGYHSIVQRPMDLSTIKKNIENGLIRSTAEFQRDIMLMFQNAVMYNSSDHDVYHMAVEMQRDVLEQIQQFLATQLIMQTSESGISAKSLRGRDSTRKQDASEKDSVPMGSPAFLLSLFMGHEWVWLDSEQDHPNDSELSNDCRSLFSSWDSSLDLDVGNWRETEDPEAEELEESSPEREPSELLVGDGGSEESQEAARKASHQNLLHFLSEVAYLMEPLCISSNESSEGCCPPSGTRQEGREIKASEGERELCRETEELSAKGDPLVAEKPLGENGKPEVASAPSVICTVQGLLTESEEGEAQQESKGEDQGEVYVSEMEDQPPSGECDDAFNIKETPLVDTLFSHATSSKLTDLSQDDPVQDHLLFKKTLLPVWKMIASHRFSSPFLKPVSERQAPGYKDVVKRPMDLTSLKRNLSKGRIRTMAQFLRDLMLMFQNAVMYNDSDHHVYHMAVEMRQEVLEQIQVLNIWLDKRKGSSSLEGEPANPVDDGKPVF
Sequence of UniProt P42025 (P42025 whole entry, looked up): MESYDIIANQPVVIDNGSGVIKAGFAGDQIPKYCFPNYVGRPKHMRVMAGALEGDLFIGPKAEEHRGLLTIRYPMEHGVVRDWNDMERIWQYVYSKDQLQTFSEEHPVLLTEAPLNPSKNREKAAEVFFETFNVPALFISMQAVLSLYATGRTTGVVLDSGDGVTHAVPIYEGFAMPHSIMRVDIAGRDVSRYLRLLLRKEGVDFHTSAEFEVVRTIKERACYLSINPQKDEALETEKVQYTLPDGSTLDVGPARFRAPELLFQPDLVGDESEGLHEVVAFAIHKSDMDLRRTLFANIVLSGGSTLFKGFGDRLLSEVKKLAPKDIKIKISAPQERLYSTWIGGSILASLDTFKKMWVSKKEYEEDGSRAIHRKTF
Sequence of UniProt P55196 (P55196 whole entry, looked up): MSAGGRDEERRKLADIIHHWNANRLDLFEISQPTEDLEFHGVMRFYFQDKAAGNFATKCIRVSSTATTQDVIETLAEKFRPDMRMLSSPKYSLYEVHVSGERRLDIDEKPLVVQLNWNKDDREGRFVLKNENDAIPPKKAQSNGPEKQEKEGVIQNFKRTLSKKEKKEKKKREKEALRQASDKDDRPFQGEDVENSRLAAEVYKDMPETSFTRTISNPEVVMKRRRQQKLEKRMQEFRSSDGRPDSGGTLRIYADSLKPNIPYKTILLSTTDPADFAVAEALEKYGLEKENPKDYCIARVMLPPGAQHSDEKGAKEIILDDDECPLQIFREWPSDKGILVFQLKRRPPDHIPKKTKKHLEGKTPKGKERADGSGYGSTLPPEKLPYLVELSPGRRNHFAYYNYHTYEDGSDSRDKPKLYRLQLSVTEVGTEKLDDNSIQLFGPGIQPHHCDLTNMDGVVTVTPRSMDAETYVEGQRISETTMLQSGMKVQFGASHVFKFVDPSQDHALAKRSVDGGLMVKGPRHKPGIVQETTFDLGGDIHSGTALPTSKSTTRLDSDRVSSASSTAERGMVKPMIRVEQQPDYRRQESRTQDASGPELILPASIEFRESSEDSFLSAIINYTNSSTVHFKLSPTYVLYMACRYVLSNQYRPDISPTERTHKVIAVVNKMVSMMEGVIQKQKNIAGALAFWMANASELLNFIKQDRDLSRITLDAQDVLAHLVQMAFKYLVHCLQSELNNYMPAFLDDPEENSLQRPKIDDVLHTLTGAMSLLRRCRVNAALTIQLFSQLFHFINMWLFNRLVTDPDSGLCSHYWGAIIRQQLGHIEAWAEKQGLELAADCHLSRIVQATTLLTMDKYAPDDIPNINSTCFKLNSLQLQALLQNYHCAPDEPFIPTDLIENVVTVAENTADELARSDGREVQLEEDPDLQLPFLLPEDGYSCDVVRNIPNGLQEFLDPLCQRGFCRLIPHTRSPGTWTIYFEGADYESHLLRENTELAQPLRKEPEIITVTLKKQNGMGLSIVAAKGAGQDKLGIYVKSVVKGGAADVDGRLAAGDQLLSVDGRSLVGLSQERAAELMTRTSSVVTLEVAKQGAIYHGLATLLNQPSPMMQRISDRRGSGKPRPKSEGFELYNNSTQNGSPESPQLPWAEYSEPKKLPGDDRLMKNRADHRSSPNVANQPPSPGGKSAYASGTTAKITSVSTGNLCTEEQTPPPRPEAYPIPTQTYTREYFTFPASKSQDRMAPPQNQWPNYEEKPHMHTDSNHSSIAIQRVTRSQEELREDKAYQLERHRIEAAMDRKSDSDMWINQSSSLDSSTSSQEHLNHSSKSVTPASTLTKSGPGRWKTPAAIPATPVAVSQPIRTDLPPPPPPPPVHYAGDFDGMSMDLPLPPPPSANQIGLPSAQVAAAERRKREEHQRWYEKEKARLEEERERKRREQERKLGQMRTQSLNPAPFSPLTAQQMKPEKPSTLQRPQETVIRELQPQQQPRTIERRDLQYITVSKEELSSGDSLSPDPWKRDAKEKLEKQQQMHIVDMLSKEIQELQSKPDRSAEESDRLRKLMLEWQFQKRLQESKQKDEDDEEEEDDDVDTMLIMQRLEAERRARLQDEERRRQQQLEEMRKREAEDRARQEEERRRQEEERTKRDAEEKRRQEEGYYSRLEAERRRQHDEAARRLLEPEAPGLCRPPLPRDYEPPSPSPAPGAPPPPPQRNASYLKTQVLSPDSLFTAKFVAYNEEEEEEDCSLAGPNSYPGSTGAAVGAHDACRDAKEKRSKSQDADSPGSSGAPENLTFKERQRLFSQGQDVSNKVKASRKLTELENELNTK
Sequence of UniProt P31749 (P31749 whole entry, looked up): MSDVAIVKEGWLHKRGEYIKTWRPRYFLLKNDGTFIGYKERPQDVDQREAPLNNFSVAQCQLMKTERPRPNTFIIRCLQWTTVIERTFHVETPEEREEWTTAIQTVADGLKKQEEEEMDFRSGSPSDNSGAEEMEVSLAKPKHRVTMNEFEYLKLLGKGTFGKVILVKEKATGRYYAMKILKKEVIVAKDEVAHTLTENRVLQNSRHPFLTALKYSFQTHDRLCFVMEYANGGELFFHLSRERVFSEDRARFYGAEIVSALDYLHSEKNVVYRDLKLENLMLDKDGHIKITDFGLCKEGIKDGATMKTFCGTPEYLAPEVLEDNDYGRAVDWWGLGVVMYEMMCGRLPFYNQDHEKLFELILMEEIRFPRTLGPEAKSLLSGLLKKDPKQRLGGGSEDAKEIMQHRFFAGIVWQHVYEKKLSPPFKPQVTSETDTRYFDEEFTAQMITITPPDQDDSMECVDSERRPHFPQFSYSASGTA
Sequence of UniProt P24666 (P24666 whole entry, looked up): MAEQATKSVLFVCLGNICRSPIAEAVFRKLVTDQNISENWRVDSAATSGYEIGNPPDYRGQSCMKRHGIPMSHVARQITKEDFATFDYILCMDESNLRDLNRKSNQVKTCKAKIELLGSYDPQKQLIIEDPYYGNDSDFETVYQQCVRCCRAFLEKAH

| Target | log2 fold change [1] | log2 fold change (filanesib) | log2 fold change (zotarolimus) | log2 fold change (idasanutlin) | log2 fold change (alisertib) | log2 fold change [2] | log2 fold change (gefitinib) | log2 fold change [3] | log2 fold change (lapatinib) | log2 fold change (pictilisib) |
| --- | --- | --- | --- | --- | --- | --- | --- | --- | --- | --- |
| ACP1 isoform 2 (UniProt P24666) | 0.029 | 0.095 | 0.009 | 0.028 | 0.094 | 0.036 | 0.045 | -0.077 | 0.014 | 0.055 |
| ATAD3A isoform 2 (UniProt Q9NVI7) | -0.029 | -0.005 | -0.053 | 0.073 | -0.006 | -0.116 | -0.199 | 0.001 | -0.029 | -0.185 |
| BAIAP2 (UniProt Q9UQB8) | 0.014 | -0.029 | -0.016 | -0.003 | 0.008 | -0.131 | -0.026 | -0.024 | 0.036 | 0 |
| AARS2 (UniProt Q5JTZ9) | -0.053 | -0.159 | 0.029 | -0.107 | 0.016 | -0.012 | -0.002 | 0.047 | -0.005 | 0.06 |
| BCL9L (UniProt Q86UU0) | -0.048 | 0.017 | -0.043 | 0.028 | 0.014 | 0.02 | 0.034 | -0.067 | 0.011 | -0.007 |
| ACP1 (UniProt P24666) | 0.008 | -0.047 | -0.039 | -0.078 | 0.029 | 0.056 | 0.003 | -0.086 | -0.073 | -0.062 |
| ATP6AP1 (UniProt Q15904) | -0.099 | -0.064 | 0.025 | 0.009 | 0.166 | -0.068 | -0.009 | -0.057 | 0.019 | -0.017 |
| ATP6V1C1 (UniProt P21283) | -0.012 | 0.029 | 0.08 | 0.016 | -0.069 | -0.091 | -0.286 | -0.206 | -0.046 | -0.022 |
| ATG4B isoform 2 (UniProt Q9Y4P1) | -0.003 | -0.142 | 0.048 | -0.045 | -0.009 | -0.058 | 0.005 | -0.082 | -0.157 | -0.311 |
| ATP1A4 (UniProt Q13733) | 0.042 | 0.006 | 0.006 | 0.063 | -0.083 | 0.003 | 0.057 | -0.024 | -0.01 | 0.016 |
| AARSD1 isoform 3 (UniProt Q9BTE6) | -0.47 (active) | -0.013 | 0.012 | 0.076 | -0.067 | -0.012 | 0.083 | -0.081 | 0.045 | 0.029 |
| ATL2 (UniProt Q8NHH9) | -0.006 | -0.03 | 0.026 | -0.052 | 0.008 | 0.148 | 0.016 | 0.034 | -0.039 | 0.003 |
| ATP9B (UniProt O43861) | -0.019 | 0.192 | -0.054 | 0.022 | -0.039 | 0.023 | 0.101 | 0.178 | 0.019 | 0.012 |
| ACIN1 (UniProt Q9UKV3) | 0.019 | 0.073 | 0.028 | 0.099 | -0.082 | -0.062 | 0.041 | 0.006 | 0.034 | 0.03 |
| ATP5ME (UniProt P56385) | -0.023 | -0.053 | 0.002 | -0.024 | -0.027 | -0.04 | 0.021 | 0.063 | -0.001 | 0.019 |
| AP2M1 (UniProt Q96CW1) | -0.008 | 0.048 | 0.017 | -0.018 | -0.06 | 0.01 | 0.032 | 0.01 | 0.014 | -0.021 |
| ALG5 (UniProt Q9Y673) | 0 | -0.054 | 0.039 | -0.139 | 0.675 | 0.095 | 0.023 | 0.013 | 0.046 | 0.075 |
| ACBD6 (UniProt Q9BR61) | 0.099 | 0.034 | 0.016 | 0.09 | -0.088 | 0.133 | -0.018 | -0.271 | -0.14 | 0.012 |
| ARL6IP6 (UniProt Q8N6S5) | -0.113 | -0.014 | -0.03 | -0.088 | 0.004 | -0.042 | -0.021 | 0.036 | 0.004 | 0.005 |
| ABCB6 (UniProt Q9NP58) | -0.007 | -0.077 | 0.055 | -0.137 | -0.069 | 0.058 | -0.011 | 0.024 | -0.005 | 0.06 |
| ACTR1B (UniProt P42025) | 0.084 | 0.044 | -0.026 | -0.136 | -0.163 | 0.008 | 0.04 | 0.073 | -0.104 | 0.127 |
| ARFGEF1 (UniProt Q9Y6D6) | 0.043 | 0.014 | 0.111 | -0.092 | -0.075 | 0.246 (active) | 0.06 | 0.016 | 0.116 | 0.006 |
| AFDN isoform 1 (UniProt P55196) | -0.151 | 0.024 | -0.01 | 0.019 | 0.127 | – | – | 0.074 | – | -0.144 |
| BRD8 (UniProt Q9H0E9) | -0.013 | 0.064 | -0.029 | 0.08 | -0.061 | -0.032 | 0.005 | 0.017 | -0.009 | 0.103 |
| ALG3 (UniProt Q92685) | 0.109 | -0.095 | 0.06 | -0.212 | -0.001 | 0.035 | -0.046 | 0 | 0.104 | 0.006 |
| ATP13A3 (UniProt Q9H7F0) | -0.034 | 0.054 | -0.158 | -0.027 | -0.098 | -0.078 | -0.02 | -0.038 | 0.005 | 0.104 |
| AKT1 (UniProt P31749) | -0.001 | 0.001 | 0.059 | -0.134 | -0.07 | 0.1 | 0.025 | -0.224 | 0.135 | 0.216 |
